# Test results published in PubChem BioAssay.
# Active and inactive are the calls of the source. Unless noted, how the calls were made is not given here.
# Tests used:
# [1] = system: Wnt5a (protein binding on small-molecule microarray); assay: Wnt5a binders on small-molecule microarray, primary screen, biophysical, 635/667 nm fluorescence (AID 1142); conditions: 635 nm fluorescence, higher = more signal;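 further: fluorescence read at 667 nm with signal to noise per printed feature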
# [2] = cell viability in Huh7 cells, primary screen, cytotoxicity control for HCV replication inhibitor project, CellTiter-Glo luminescence, basal, 48 h (AID 1143); conditions: Huh7 HCV replicon, higher = more signal, called active from +8 up or from −8 down;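 further: Huh7 hepatoma cells carrying a hepatitis C replication reporter with no stimulus; test concentration not given here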
# [3] = P. aeruginosa biofilm formation inhibitors, primary screen, PAO1 strain, BacTiter-Glo luminescence, LB-PBS (AID 1144); conditions: 12 h, higher = more signal
# [4] = CREB reporter modulators without forskolin, primary screen, cell-based, PC12, CRE-LacZ reporter, unstimulated (AID 1145); conditions: no forskolin, luminescence, 4.5 h, higher = more signal, called active from +8 up or from −8 down
# [5] = CREB reporter modulators under forskolin, primary screen, cell-based, PC12, CRE-LacZ reporter, forskolin-stimulated (AID 1146); conditions: luminescence, 4.5 h, higher = more signal, called active from +8 up or from −8 down;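 further: PC12 cells with 6xCRE LacZ reporter stimulated by forskolin 10 µM; beta-galactosidase reporter signal reflecting CREB driven transcription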
# [6] = molecular target: Streptavidin (Streptomyces avidinii) (UniProt P22629); assay: streptavidin binders on small-molecule microarray, primary screen, artefact control for SMM compound annotation, biophysical, 635/667 nm fluorescence (AID 1147); conditions: streptavidin binding, higher = more signal;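 further: signal reflects streptavidin binding to arrayed compounds as a control protein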
# Sequence of Streptavidin (Streptomyces avidinii) (P22629 whole entry, looked up): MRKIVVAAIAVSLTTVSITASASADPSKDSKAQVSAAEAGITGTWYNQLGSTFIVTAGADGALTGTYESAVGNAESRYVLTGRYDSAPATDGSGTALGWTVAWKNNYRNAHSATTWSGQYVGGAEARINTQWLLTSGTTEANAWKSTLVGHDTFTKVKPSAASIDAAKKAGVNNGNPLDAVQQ
# [7] = small-molecule binders of probe aInhba, primary screen, biochemical, small-molecule microarray, 635/667 nm fluorescence (AID 1148); conditions: higher = more signal;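 further: score merges 667nm spot fluorescence with signal-to-noise for antibody binding to printed compounds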
# Torsin-1A (Homo sapiens) [8] = molecular target: Torsin-1A (Homo sapiens) (UniProt O14656); assay: torsin A binders from cell lysate, primary screen, small-molecule microarray, wild-type, 635/667 nm (AID 1149); conditions: COS7 hTOR1A-WT lysate, 635 nm fluorescence, higher = more signal
# Sequence of Torsin-1A (Homo sapiens) (O14656 whole entry, looked up): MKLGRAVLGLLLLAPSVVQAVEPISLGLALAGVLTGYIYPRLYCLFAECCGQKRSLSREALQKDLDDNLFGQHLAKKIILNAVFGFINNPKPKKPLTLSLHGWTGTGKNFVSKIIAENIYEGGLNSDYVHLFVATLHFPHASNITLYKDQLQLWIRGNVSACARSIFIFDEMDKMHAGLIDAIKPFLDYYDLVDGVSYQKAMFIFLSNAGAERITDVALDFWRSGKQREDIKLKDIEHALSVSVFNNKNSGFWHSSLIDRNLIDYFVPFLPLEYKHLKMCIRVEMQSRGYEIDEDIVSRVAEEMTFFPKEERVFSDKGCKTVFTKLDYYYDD
# Torsin-1A (Homo sapiens) [9] = molecular target: Torsin-1A (Homo sapiens) (UniProt O14656); assay: small-molecule binders of mutant TOR1A in lysate, primary screen, cell lysate, small-molecule microarray, COS7 lysate, 635/667 nm fluorescence (AID 1150); conditions: COS7 hTOR1A mutant lysate, 635 nm fluorescence, higher = more signal;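 further: score pools 667 nm emission and signal to noise measuring lysate protein binding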
# [10] = system: Sonic hedgehog protein (Shh); assay: small-molecule binders of Shh protein, primary screen, biochemical, small-molecule microarray, 635/667 nm fluorescence (AID 1151); conditions: small-molecule microarray binding, 635 nm fluorescence; higher = more signal;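 further: Shh protein binding to compounds spotted on small-molecule microarray slides; score combines spot fluorescence intensity with signal-to-noise across triplicate slides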
# [11] = E. coli DRC41 culture turbidity changes, primary screen, E. coli filamentation inducer project, strain DRC41, OD650, 48 h (AID 1152);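 further: E. coli MC1000 strain DRC41 lacking acrAB efflux pump and sulA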; conditions: E. coli DRC41 (acrAB sulA), higher = more signal, called active from +8 up or from −8 down
# [12] = small-molecule binders of probe aLefty1, primary screen, biochemical, small-molecule microarray, 635/667 nm fluorescence (AID 1153); conditions: higher = more signal;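 further: score merges spot fluorescence with signal-to-noise ratio from the scanned slide images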
# [13] = PSAC antagonists in infected red cells, primary screen, cell-based, P. falciparum Indochina, OD700, 1 h (AID 1154); conditions: P. falciparum Indochina infected RBC osmotic lysis, higher = more signal, called active from +8 up or from −8 down
# [14] = PSAC antagonists in infected red cells, primary screen, cell-based, P. falciparum Indochina, OD700, 2 h (AID 1155);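 further: lysis reports solute entry through the parasite surface anion channel PSAC; channel blockers reduce lysis of infected cells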; conditions: P. falciparum Indochina infected erythrocytes, osmotic lysis OD700; higher = more signal, called active from +8 up or from −8 down
# [15] = osmotic lysis modulators in infected erythrocytes, primary screen, PSAC antagonist project, cell-based, P. falciparum Indochina, OD700, 3 h (AID 1156); conditions: higher = more signal, called active from +8 up or from −8 down
# [16] = PSAC antagonists in infected red cells, primary screen, cell-based, P. falciparum Indochina, OD700, 18 h (AID 1157); conditions: P. falciparum Indochina infected erythrocytes, osmotic lysis OD700, 18 h; higher = more signal, called active from +8 up or from −8 down
# [17] = modulators of S6 phosphorylation in cells, primary screen, cell-based, A549, cytoblot, luminescence, serum-stimulated (AID 1158); conditions: A549 phospho-S6 cytoblot, 5 h, higher = more signal;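 further: serum-stimulated A549 lung adenocarcinoma cells; signal is phosphorylated S6 detected by cytoblot immunostaining with HRP secondary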
# [18] = molecular target: NADPH oxidase 2 (Homo sapiens) (UniProt P04839); assay: NOX2-dependent H2O2 signal modulators, primary screen, NOX inhibitor project, cell-based, HEK293-NOX2, PMA-stimulated, Amplex Red fluorescence (AID 1159); conditions: 45 min, higher = more signal, called active from +8 up or from −8 down; further: test concentration not given here
# Sequence of NADPH oxidase 2 (Homo sapiens) (P04839 whole entry, looked up): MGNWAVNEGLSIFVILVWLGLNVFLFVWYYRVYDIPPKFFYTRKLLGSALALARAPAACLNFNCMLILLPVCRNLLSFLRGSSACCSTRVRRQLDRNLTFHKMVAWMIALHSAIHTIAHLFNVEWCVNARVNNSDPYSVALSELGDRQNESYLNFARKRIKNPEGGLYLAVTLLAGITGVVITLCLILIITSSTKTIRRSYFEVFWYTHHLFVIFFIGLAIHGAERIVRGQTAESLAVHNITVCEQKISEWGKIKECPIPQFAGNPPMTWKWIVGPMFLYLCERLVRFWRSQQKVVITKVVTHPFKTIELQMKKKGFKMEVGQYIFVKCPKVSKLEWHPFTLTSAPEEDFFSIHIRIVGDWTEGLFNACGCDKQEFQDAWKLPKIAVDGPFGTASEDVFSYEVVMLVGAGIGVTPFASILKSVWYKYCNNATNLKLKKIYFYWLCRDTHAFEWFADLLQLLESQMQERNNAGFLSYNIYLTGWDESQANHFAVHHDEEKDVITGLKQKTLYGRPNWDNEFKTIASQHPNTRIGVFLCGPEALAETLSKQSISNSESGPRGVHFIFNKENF
# [19] = molecular target: NADPH oxidase 4 (Homo sapiens) (UniProt Q9NPH5); assay: NOX4-dependent H2O2 signal modulators, primary screen, NOX inhibitor project, cell-based, HEK293-NOX4, tetracycline-induced, Amplex Red fluorescence (AID 1160); conditions: 45 min, higher = more signal, called active from +8 up or from −8 down
# Sequence of NADPH oxidase 4 (Homo sapiens) (Q9NPH5 whole entry, looked up): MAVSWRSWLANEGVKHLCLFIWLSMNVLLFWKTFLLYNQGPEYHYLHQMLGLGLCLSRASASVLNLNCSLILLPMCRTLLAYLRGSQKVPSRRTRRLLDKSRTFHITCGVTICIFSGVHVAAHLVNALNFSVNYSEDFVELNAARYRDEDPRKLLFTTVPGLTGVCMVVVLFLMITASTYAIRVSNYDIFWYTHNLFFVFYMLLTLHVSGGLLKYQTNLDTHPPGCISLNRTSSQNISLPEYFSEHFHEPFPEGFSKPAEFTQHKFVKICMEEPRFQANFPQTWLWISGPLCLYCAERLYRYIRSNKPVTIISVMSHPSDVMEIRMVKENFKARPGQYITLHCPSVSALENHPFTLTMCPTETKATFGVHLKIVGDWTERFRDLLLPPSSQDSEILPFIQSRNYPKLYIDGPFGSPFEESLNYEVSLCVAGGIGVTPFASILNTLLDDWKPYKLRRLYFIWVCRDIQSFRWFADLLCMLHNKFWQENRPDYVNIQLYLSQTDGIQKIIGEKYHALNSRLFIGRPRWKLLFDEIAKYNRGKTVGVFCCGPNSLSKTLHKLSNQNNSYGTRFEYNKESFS
# [20] = molecular target: NADPH oxidase 5 (Homo sapiens) (UniProt Q96PH1); assay: NOX5-dependent H2O2 signal modulators, primary screen, NOX inhibitor project, cell-based, HEK293-NOX5, Amplex Red fluorescence (AID 1161); conditions: HEK293-NOX5, ionomycin, 45 min, higher = more signal
# Sequence of NADPH oxidase 5 (Homo sapiens) (Q96PH1 whole entry, looked up): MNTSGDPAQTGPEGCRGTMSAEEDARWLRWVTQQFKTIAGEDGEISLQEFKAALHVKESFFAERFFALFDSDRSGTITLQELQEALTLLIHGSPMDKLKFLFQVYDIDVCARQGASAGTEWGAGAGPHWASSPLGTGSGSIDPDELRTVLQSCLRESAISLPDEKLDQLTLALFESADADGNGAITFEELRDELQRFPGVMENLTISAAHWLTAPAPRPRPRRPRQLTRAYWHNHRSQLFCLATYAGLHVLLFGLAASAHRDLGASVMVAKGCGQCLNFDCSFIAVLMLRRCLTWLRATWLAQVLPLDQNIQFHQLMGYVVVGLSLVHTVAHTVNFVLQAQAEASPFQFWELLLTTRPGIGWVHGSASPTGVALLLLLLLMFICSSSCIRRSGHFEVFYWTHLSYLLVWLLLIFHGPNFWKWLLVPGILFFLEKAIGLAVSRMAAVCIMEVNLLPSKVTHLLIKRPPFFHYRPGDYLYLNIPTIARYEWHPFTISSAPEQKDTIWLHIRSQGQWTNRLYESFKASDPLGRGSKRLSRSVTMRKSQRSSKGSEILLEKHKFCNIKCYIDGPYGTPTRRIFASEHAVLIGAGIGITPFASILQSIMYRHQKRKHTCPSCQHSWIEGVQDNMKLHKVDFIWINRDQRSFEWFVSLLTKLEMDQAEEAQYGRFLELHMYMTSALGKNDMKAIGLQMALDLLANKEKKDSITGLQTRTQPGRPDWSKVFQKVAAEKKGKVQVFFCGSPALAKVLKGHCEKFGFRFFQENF
SMILES,composite z-score [1],z-score [2],z-score [3],z-score [4],z-score [5],composite z-score [6],composite z-score [7],composite z-score (Torsin-1A (Homo sapiens) [8]),composite z-score (Torsin-1A (Homo sapiens) [9]),composite z-score [10],z-score [11],composite z-score [12],z-score [13],z-score [14],z-score [15],z-score [16],z-score [17],z-score [18],z-score [19],z-score [20]
C[N+](C)(C)CCCC[C@@H]1NC(=O)[C@H]2C[C@@H](C(=O)O)[C@@H](c3cccc(OCCO)c3)N2C1=O,1.93,0.0605 (inactive),0.308 (inactive),-0.138 (inactive),0.629 (inactive),3.77,0.893,1.95,2.13,1.4,-0.0215 (inactive),1.69,1.15 (inactive),0.729 (inactive),-1.43 (inactive),0.252 (inactive),0.743,0.114 (inactive),0.0916 (inactive),0.986
C=C[C@@H](C)[C@@H](OC(=O)Nc1ccc(OC)cc1)c1ccc(O)c2ccccc12,-0.124,-5.48 (inactive),-0.901 (inactive),0.758 (inactive),0.999 (inactive),0.0646,-0.154,0.15,-0.0324,1.53,0.0598 (inactive),-0.0222,2.46 (inactive),0.661 (inactive),0.0162 (inactive),0.354 (inactive),0.382,-5.9 (inactive),-1.81 (inactive),-0.437
CN(C)CCCC[C@@H]1NC(=O)[C@@H]2C[C@H](C(=O)NCCCCCCN)[C@H](c3ccc(O)cc3)N2C1=O,0.346,0.255 (inactive),-0.481 (inactive),-0.122 (inactive),0.208 (inactive),1.19,0.554,0.613,0.901,0.945,-0.337 (inactive),1.37,1.98 (inactive),0.288 (inactive),1.28 (inactive),0.229 (inactive),-0.648,1.46 (inactive),-0.964 (inactive),1.01
O=C1OCC=C[C@H]2OC34C=CCN(c5ccc(Cl)cc5)C(=O)[C@H]3N(CCCO)C(=O)[C@@H]4[C@@H]12 (stereo not given in full),-0.329,-2.14 (inactive),-0.288 (inactive),1.28 (inactive),0.245 (inactive),-1.47,-0.15,0.626,-2.06,-0.629,0.657 (inactive),-0.128,0.204 (inactive),-0.531 (inactive),-0.172 (inactive),-1.41 (inactive),0.808,0.846 (inactive),-0.895 (inactive),2.6
COC(=O)[C@@]1(Cc2ccc(F)cc2)[C@H]2c3cc(C(=O)N4CCCC4)n(Cc4ccc(Cl)c(C(F)(F)F)c4)c3C[C@H]2CN1C(=O)c1ccccc1,1.99,-2.95 (inactive),0.678 (inactive),0.204 (inactive),1.49 (inactive),2.28,1.35,0.0817,0.51,-0.239,-1.31 (inactive),1.99,3.16 (inactive),0.895 (inactive),0.923 (inactive),1.21 (inactive),-0.256,0.71 (inactive),0.705 (inactive),1.31
CCOC(=O)C1=C[C@@H](C(C)(C)C)N(S(=O)(=O)c2ccc(C)cc2)[C@H]1c1ccc(Cl)c(Cl)c1,0.28,-4.01 (inactive),0.599 (inactive),0.229 (inactive),0.303 (inactive),1.04,0.196,0.126,0.837,0.202,-1.27 (inactive),0.157,1.92 (inactive),1.15 (inactive),-0.335 (inactive),0.659 (inactive),-0.359,-0.739 (inactive),0.0493 (inactive),0.263
C=C(C(=O)CC[C@H](OC(=O)c1cccnc1)c1ccccc1OCCO)C(C)C,1.14,-1.13 (inactive),-0.467 (inactive),2.22 (inactive),0.716 (inactive),-0.383,-0.168,2.32,1.54,2.27,-0.378 (inactive),0.188,9.51 (active),0.943 (inactive),0.611 (inactive),0.381 (inactive),0.142,-1.85 (inactive),-0.81 (inactive),-2.03
O=C(NCCN1CCOCC1)[C@@H]1c2ccccc2C(=O)N(Cc2cc(F)cc(C(F)(F)F)c2)[C@H]1c1ccc(CO)cc1,-0.33,-0.269 (inactive),0.153 (inactive),0.378 (inactive),0.0284 (inactive),-0.78,0.422,0.543,0.165,1.76,-0.61 (inactive),-0.0492,3.37 (inactive),0.298 (inactive),0.884 (inactive),0.0839 (inactive),-0.287,1.44 (inactive),1.12 (inactive),2
